Screening results as filed in PubChem.
G9a block = qHTS Assay for Inhibitors of Histone Lysine Methyltransferase G9a; AID 504332, 2011; Potency, µM (top dose mostly 102 µM), for inactives: at the top dose activity, negative = inhibition, most hits filed as inhibitors; G9a H3K9 monomethylation, AlphaScreen, 2 h; 350,000 compounds, 8.8% hits; Histone-lysine N-methyltransferase EHMT2 (Homo sapiens), Q96KQ7; also: % is scaled to controls: 0 for no effect and ±100 for the full control effect; nearly all actives have a fitted effect of over 75% in size
Target sequence (Q96KQ7 913-1193 limits assumed): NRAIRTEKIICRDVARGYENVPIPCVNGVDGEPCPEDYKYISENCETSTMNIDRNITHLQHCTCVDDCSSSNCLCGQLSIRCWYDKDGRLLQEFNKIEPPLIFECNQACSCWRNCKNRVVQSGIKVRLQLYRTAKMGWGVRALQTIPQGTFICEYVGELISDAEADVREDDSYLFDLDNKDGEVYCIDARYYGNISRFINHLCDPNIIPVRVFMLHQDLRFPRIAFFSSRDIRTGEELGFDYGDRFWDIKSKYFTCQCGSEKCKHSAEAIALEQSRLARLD
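Compounds were preincubated with 20 nM G9a for 15 min, after which biotinylated H3K9 peptide (500 nM) and SAM (20 uM) started a 2 h room-temperature reaction. Monomethylated product was quantified by antibody-based AlphaScreen chemiluminescence.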
L3MBTL1 block = qHTS Assay for the Inhibitors of L3MBTL1; Lethal(3)malignant brain tumor-like protein 1 (Homo sapiens), Q9Y468; 230,000 compounds, 0.66% hits; Potency, µM (doses to about 57.1 µM), without a hit: at the highest dose activity, negative = inhibition, usual class: inhibitors; AlphaScreen L3MBTL1–H3K9me1 peptide binding; also: % is scaled to controls: 0 for no effect and ±100 for the full control effect; nearly all actives have a fitted effect of over 60% in size
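L3MBTL1 (50 nM) pre-complexed 30 min with biotinylated H3(1-15)K9me1 peptide (75 nM), then compounds added for 30 min at room temperature; AlphaScreen streptavidin donor/nickel chelate acceptor beads (10 ug/mL final) read after 30 min dark incubation.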
HP1b binding inh = HTS for Inhibitors of HP1-beta Chromodomain Interactions with Methylated Histone Tails; 390,000 compounds, 0.56% hits; Potency, µM (highest dose often 114 µM), for the others: at the top dose activity change, negative = inhibition, actives largely listed as inhibitors; Chromobox protein homolog 1 (Homo sapiens), P83916; AlphaScreen HP1-beta / biotin-H3K9me3 peptide binding; also: nearly all actives have a fitted effect of over 70% in size
Target sequence (P83916 whole entry, looked up): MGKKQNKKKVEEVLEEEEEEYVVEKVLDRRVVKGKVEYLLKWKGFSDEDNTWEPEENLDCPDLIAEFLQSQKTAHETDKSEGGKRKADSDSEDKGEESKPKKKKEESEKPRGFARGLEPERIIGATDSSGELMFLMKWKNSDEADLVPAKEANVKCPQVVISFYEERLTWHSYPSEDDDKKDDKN
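Compound inhibition of the preformed complex between 50 nM HP1-beta and 50 nM biotinylated H3K9me3 peptide was read by AlphaScreen. Buffer was PBS pH 7.4 with 0.01% Tween-20. Incubations ran 30 min at room temperature, with 10 ug/mL donor/acceptor beads.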
JMJD2A Tudor inh = qHTS Assay for Inhibitors of JMJD2A-Tudor Domain; Lysine-specific demethylase 4A (Homo sapiens), O75164; AlphaScreen JMJD2A-Tudor / H3K4me3 peptide binding; Potency, µM (titrated, usually from 114 µM), for the others: top-dose activity change, negative = inhibition, usual class: inhibitors; 390,000 compounds, 4.4% hits; AID 504339, 2011; also: % is scaled to controls: 0 for no effect and ±100 for the full control effect; nearly all actives have a fitted effect of over 50% in size
BAZ2B block = qHTS Assay for Inhibitors of BAZ2B. Bromodomain adjacent to zinc finger domain protein 2B (Homo sapiens), Q9UIF8. AlphaScreen BAZ2B-H3K14Ac peptide displacement. Potency, µM (titrated, usually from 114 µM), for inactives: top-dose activity change, negative = inhibition, actives largely listed as inhibitors. 360,000 compounds, 4.4% hits; also: % is scaled to controls: 0 for no effect and ±100 for the full control effect; nearly all actives have a fitted effect of over 60% in size
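Inhibition is scored as reduced AlphaScreen emission. The BAZ2B/b-H3(5-23)K14Ac complex (50 nM each) in PBS pH 7.4, 0.01% Tween-20 meets compound (up to 110 uM) for 30 min at RT before bead addition.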
Active calls of the source: *; ? = inconclusive; / = not tested or not shown; [ ] = dose if it differs, or a comment. Only some compounds are listed: those with a hit (about 11% of all), similar ones and a draw of the others. Calls follow the shape of the dose curve; as a rule, active = well fitted inhibition curve with a large enough effect; inconclusive = small, poorly fitted or top-dose-only effect; inactive = no such curve, though single readings can be large or run the other way. Potency is read from the fitted curve at half-maximal effect.

SMILES	G9a block	L3MBTL1 block	HP1b binding inh	JMJD2A Tudor inh	BAZ2B block
Cc1ccc(O)c(C(=O)/C=C/c2ccc3c(c2)OCCCO3)c1	7.1µM*	?	?	16µM*	28µM*
Cc1cc2oc(=O)cc(CSc3nc(N)cc(N)n3)c2cc1C(C)C	-22%	/	2%	-22%	32µM*
S=c1[nH]nc(-c2cc(-c3ccco3)[nH]n2)n1-c1ccccc1Cl	4.5µM*	?	-6%	89µM*	50µM*
O=C(/C=C/c1ccccc1)Nc1nc(-c2cccs2)ns1	6%[59 µM]	/	48%	-24%	-15%
COc1cc(C(=O)N2CCN(c3ccccn3)CC2)cc(OC)c1OC	29%	-12%	28%	1%	-3%
Cc1nc2nc(SCC(=O)O)nn2c(C)c1Cc1ccccc1Cl	28µM*	/	38%	7%	8%
CCOc1ccc2c(=O)c(Oc3ccccc3OCC)coc2c1	-1%[59 µM]	/	9%	13%	12%
CCN(CC)Cc1c(C(=O)N/N=C/c2cccc3ccccc23)nnn1-c1nonc1N	29%	/	10%	-22%	-18%
CCOc1cc(/C=C/C(=O)O)ccc1OCc1ccccc1	-32%	/	46%	2%	/
O=C(CCSCc1ccccc1Cl)NCc1ccco1	22%[59 µM]	/	22%	-2%	?
CCCC(/C=C/c1ccc(OC(C)=O)cc1)=C1/c2ccccc2C(=O)N1c1ccccc1	-28%[0.501 µM]	74%	24%	-2%	48%
O=c1c2ccccc2nc2n1-c1ccccc1CCC2	-5%[12.7 µM]	0%	44%	-10%	-9%
CC1=NNC(=O)C1CCC(=O)N/N=C/C(Br)=C/c1ccccc1 (stereo unspecified)	50µM*	-2%	29%	-9%	5%
Cc1cc(-c2n[nH]c(=S)n2Cc2ccco2)n(C)n1	8.9µM*	7%	28%	20µM*	-3%
CC(=O)c1ccc(NC(=O)c2cnc(N3CCCC3)nc2C)cc1	29%[59 µM]	/	43%	-1%	-3%
COc1cccc(OCCn2ccnc2)c1	?	12%	24%	-13%	7%
CN[C@@H](C)C(=O)NC[C@H]1O[C@@H](n2cnc3c(N)ncnc32)[C@H](O)[C@@H]1O	/	4%	18%	-21%	/
Cc1cc(C)c2sc(N(CCCN(C)C)C(=O)c3ccc(S(=O)(=O)N4CCc5ccccc5C4)cc3)nc2c1	22µM*	-11%	/	/	-20%
Cc1ccc(OCC(=O)OCc2cc(=O)n3nc(-c4cccs4)sc3n2)cc1C	4%[59 µM]	/	34%	-13%	-16%
O=C(CC1C(=O)NCCN1Cc1ccccc1C(F)(F)F)NC1CCCC1 (stereo unspecified)	45µM*	/	39%	-9%	-19%
CC(C)(C)NC(=O)C[C@H]1C[C@H](C(=O)N2CCCCC2)[C@@]2(C)c3[nH]c4cc(-c5ccco5)ccc4c3CCN2C1=O	/	-1%	-23%	50µM*	/
Cc1ccc(NS(=O)(=O)c2cc3c(cc2-c2ccsc2)NC(=O)CO3)cc1C	/	/	/	-29%	/
CCC(=O)Nc1cccc2cccnc12	-12%[59 µM]	9%	67%	6%	-5%
O=C(NCc1ccco1)c1cnc2n(c1=O)CCS2	50µM*	-4%	25%	-13%	1%
Cc1ccc(OCC(=O)Nc2ccc(N3CCN(S(C)(=O)=O)CC3)cc2)cc1	/	13%	10%	-3%	-4%
SMILES	G9a block	L3MBTL1 block	HP1b binding inh	JMJD2A Tudor inh	BAZ2B block
Cc1ccc(NC(=O)Cn2cc(S(=O)(=O)N3CCC(C)CC3)c3ccccc3c2=O)c(Br)c1	5%[59 µM]	/	18%	-9%	0%
COC(=O)c1c(C)sc(-c2c(-c3cccc(OC)c3)[nH]c3c2c(=O)[nH]c(=O)n3C)c1O	-3%[59 µM]	/	14%	-24%	-28%
O=C(COC(=O)Cc1ccc(S(=O)(=O)N2CCOCC2)s1)NCc1ccccc1	?	-2%	24%	-10%	-7%
COc1ccc2c(CC(=O)OCC(=O)Nc3ccc(C)cc3)coc2c1	-8%[12.7 µM]	?	4%	-29%	50µM*
C=C1c2ccccc2NC(=S)N1Cc1ccc2c(c1)OCO2	32µM*	-3%	24%	-9%[11.4 µM]	-32%
Cc1nn(C)cc1CN(C)C(=O)c1ccc(OC2CCN(Cc3ccccn3)CC2)cc1	?	/	29%	56µM*	?
COc1ncc2nc(-c3ccc(Cl)cc3)c(=O)n(CCC#N)c2n1	11%[0.501 µM]	/	/	/	/
O=C(OCc1ccc([N+](=O)[O-])cc1)c1cc(=O)c2ccccc2o1	50µM*	/	18%	-8%	-1%
O=C1CN(C(=O)c2ccc(S(=O)(=O)N3CCCCC3)cc2)C(c2ccc(F)cc2)c2cc(Br)ccc2N1 (stereo unspecified)	?	/	15%	-22%	-5%
Cc1ccc2occ(CC(=O)N(Cc3ccc(Cl)cc3)C3CCS(=O)(=O)C3)c2c1 (stereo unspecified)	0%[59 µM]	/	9%	-31%	-11%
Cc1cccc2nc(-c3ccco3)c(Nc3ccc4c(c3)OCCO4)n12	?	/	?	56µM*	35µM*
O=C(O)c1ccccc1NCc1cccnc1	/	/	47%	-2%	/
Cc1cc(C)n(-c2nnc(C)n2/N=C/c2ccco2)n1	7%	/	24%	-12%	10%
O=C(CCN1CCCCC1)NNC(=S)NC(=O)c1ccc(Br)cc1	11µM*	?	11%	?	?
CC(C)NS(=O)(=O)c1ccc(CCC(=O)Nc2cc(Cl)ccc2Oc2ccccc2)cc1	1%[59 µM]	/	25%	-8%	-9%
CCOC(=O)CSc1nc2c(sc3ccccc32)c(=O)n1CCc1ccccc1	-1%[59 µM]	/	30%	-15%	0%
CCn1cc(C(=O)O)c(=O)c2cc(F)c(N3CCN(C(=S)NC(=O)c4ccc(F)c(F)c4)CC3)cc21	50µM*	-13%	-1%	-25%	-19%
COc1cc(/C=C2\SC(=S)N(NC(=O)c3ccccc3OC)C2=O)ccc1O	16µM*	/	25µM*	?	20µM*
COc1ccc(N2C(=O)CC(Nc3ccc(C(=O)O)cc3)C2=O)cc1OC (stereo unspecified)	40µM*	8%	62%	10%	-17%
